STK33 inh: STK33 kinase inhibitors, primary screen, biochemical, luminescence, ADP-Glo, MBP substrate. inhibition, % at 12.5 µM. hit rate 0.44% among 27,000; in the data active means inhibition above about 20%
Target sequence (Q9BYT3 whole entry, looked up): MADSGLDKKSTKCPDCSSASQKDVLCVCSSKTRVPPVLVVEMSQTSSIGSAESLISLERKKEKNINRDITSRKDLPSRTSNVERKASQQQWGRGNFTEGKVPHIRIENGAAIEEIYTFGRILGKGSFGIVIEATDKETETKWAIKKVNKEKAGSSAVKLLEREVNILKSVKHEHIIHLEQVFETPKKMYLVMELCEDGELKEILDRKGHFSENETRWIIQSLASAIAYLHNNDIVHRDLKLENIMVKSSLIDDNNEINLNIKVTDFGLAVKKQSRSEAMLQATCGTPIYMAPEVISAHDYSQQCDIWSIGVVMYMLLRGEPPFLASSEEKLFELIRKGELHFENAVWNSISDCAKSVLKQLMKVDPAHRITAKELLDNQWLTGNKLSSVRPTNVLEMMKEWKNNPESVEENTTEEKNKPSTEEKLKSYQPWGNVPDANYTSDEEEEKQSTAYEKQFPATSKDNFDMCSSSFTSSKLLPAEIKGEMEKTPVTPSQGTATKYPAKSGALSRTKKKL
p53 PUMA act: mutant p53 pathway re-activators, primary screen, cell-based, SW480, luciferase, single point, HTS. SW480 PUMA-promoter luciferase, p53 mutant reactivation. activation, % at 9.98 µM. hit rate 1.5% among 28,000; in the data active means activation above about 52%
ID4 binder: binders of human ID4 protein, primary screen, biochemical, small molecule microarray, single point; calls only; DNA-binding protein inhibitor ID-4 (Homo sapiens), P47928; Flag-ID4 binding, fluorescence F/B; hit rate 1.2% among 31,000; call rule not given here;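 further: a binder raises fluorescence above local background on the spot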
Active calls of the source: *; i = inactive; ? = inconclusive; . = no result shown; + = active, no number. In the library only some 2% were active in any assay of this set; here they are far more common.

SMILES	STK33 inh	p53 PUMA act	ID4 binder
COc1ccc(NC(=O)c2ccco2)cc1NC(=O)C(C)Oc1ccc(Cl)cc1Cl (configuration not stated)	5.1	-9.5	i
CC1(C)CC(n2c(SCC(N)=O)nc3c(c2=O)C2(CCCC2)Cc2ccccc2-3)CCO1 (configuration not stated)	-1.1	4.7	i
Cc1cc(Cl)c(S(=O)(=O)Nc2ccc(F)cc2)cc1OCC(N)=O	-1.5	-6.3	i
O=[N+]([O-])c1ccc(OCCCSc2ncccn2)cc1	-0.1	56.7*	i
Cc1ccc2oc(-c3cccc(NC(=O)COc4ccc5ccccc5c4)c3)nc2c1	?	81.6*	i
COc1ccc(OCCCSc2ncccn2)cc1	6.3	126.3*	i
O=C(Nc1ccc(F)cc1)C1CC(=O)n2cnnc2N1 (configuration not stated)	-0.1	-4.6	+
Cc1ccc(-c2cc(C(=O)NCCCN3CCOCC3)no2)cc1	-0.7	-10.9	i
Cc1ccc(NC(=O)COc2ccc(C(=O)Nc3ccc(Cl)cc3)cc2)cc1	6.5	-8.4	i
CNC(=O)CN(c1cc(C)ccc1OC)S(C)(=O)=O	-0.5	8.6	i
CCc1ccc(OCC(=O)Nc2ccc3oc(-c4ccccc4F)nc3c2)cc1	1.3	-28.7	i
Cc1coc(C)c1C(=O)CC1(O)C(=O)N(CCCC#N)c2ccccc21 (configuration not stated)	4.7	-5.3	i
CC(C)S(=O)(=O)N[C@@H]1CCCN(Cc2ccc(OCCO)cc2)C1	-1.3	.	.
c1ccc(CC(Cc2nc3ccccc3[nH]2)c2nc3ccccc3[nH]2)cc1 (configuration not stated)	-0.6	1.9	i
O=C(CSc1ncnc2sc3c(c12)CCCC3)N1CCc2ccccc21	-0.1	-3.8	i
C=C(C(=O)O)[C@@H]1CC[C@@]2(C)C=CC(=O)[C@@H](CCC3(O)C(=O)C=C[C@]4(C)CC[C@@H](C(=C)C(=O)O)C[C@@H]34)[C@@H]2C1 (some centres not stated)	-1.5	18.1	i
CCN(CC(=O)Nc1cccc(Cl)c1C)S(=O)(=O)c1ccc(F)cc1	0.5	3.1	i
C[C@@H]1CN([C@H](C)CO)C(=O)c2cc(-c3cccc(F)c3)cnc2O[C@@H]1CN(C)C(=O)Nc1cc(F)ccc1F	.	17.8	i
COc1c(O)cc2oc(-c3ccc(O)cc3)cc(=O)c2c1O	15.0	58.5*	.
O=S(=O)(c1ccc(-c2ccon2)s1)N(Cc1ccccn1)Cc1ccccn1	.	-5.1	i
CSc1ccccc1-n1nnnc1SCCSc1ccccc1-n1nnnc1SC	-0.6	-1.3	i
COCC1=C2[C@@H](c3ccccc3)OB(O)C[C@@H]2n2c(=O)n(-c3ccccc3)c(=O)n2C1	.	.	i
Cc1ccc(NC(=O)C2CC(=O)n3cnnc3N2)cc1 (configuration not stated)	0.8	1.1	i
O=S(=O)(c1ccc(Cl)cc1)N1CCc2ccccc21	2.1	.	.
Cc1ccc(-c2nnc(N3CCN(C(=O)CSc4nc5ccccc5o4)CC3)c3ccccc23)cc1	1.0	-18.4	i
SMILES	STK33 inh	p53 PUMA act	ID4 binder
COc1c(O[C@@H]2O[C@H](C(=O)O)[C@@H](O)[C@H](O)[C@H]2O)cc(O)c2c(=O)cc(-c3ccccc3)oc12	0.1	-79.0	i
Cc1cc(C)nc(NS(=O)(=O)c2ccc(NC(=O)c3ccccc3Cl)cc2)n1	1.1	-1.5	i
Cc1ccc(OC(=O)OCSc2nn[nH]n2)cc1	-1.2	.	.
CC(Oc1ccc(Cl)cc1Cl)C(=O)Nc1cccc(-c2nnc(-c3ccccc3)o2)c1 (configuration not stated)	3.1	80.7*	i
O=C(CSc1nnnn1-c1ccccc1)Nc1cc(Cl)ccc1O	0.3	0.5	i
Cc1ccc(-c2cc(C(=O)NCc3cccnc3)no2)cc1	-0.9	91.3*	i
CCCC[C@H]1OB(O)C[C@H]2C1=C(COc1ccccc1)Cn1c(=O)n(-c3ccccc3)c(=O)n12	.	.	+
O=C(O)C1C2C=CC(O2)C1C(=O)Nc1ccc(S(=O)(=O)N2CCc3ccccc32)cc1 (configuration not stated)	-2.3	-9.4	+
CN(CC(=O)O)C(=O)c1ccc(S(=O)(=O)N2CCCC2)cc1	-1.8	5.3	i
COc1cc(NC(=O)C(C)Oc2ccc(Cl)cc2Cl)ccc1NC(=O)c1ccco1 (configuration not stated)	9.4	67.1*	i
CC(Sc1ncn[nH]1)C(=O)Nc1ccc(Cl)cc1 (configuration not stated)	-2.8	-4.1	i
COc1ccc(-c2cc(=O)c3cc(OC)ccc3o2)cc1	6.4	.	i
CC(C)N(Cc1nc(-c2ccccc2Cl)no1)S(=O)(=O)c1ccc([N+](=O)[O-])cc1	1.2	8.9	i
Cc1cccc(OCC(=O)Nc2cccc(-c3nnc(-c4ccco4)o3)c2)c1C	0.1	?	i
CCc1cc2c(SCC(=O)c3ccc(C)cc3)ncnc2s1	0.2	64.9*	i
COc1ccc(-c2cc(=O)c3ccc(OC)cc3o2)cc1	3.7	65.9*	.
COC(=O)[C@@H]1OC(=O)C2OC23[C@@]1(C)CCC1[C@]2(C)C(C[C@@H](O)[C@]13C)C(C)(C)[C@H](OC(C)=O)C[C@@H]2OC(C)=O (some centres not stated)	3.1	.	i
Cc1ccc(S(=O)(=O)NCC(=O)Nc2ccc(Cl)c(C(F)(F)F)c2)cc1	3.5	-0.8	i
C=C1CCC2(C(=O)OC3OC(CO)C(O)C(O)C3O)CCC3(C)C(=CCC4C5(C)CC(O)C(OC6OCC(O)C(O)C6OC6OC(CO)C(O)C(O)C6O)C(C)(CO)C5CCC43C)C2C1 (configuration not stated)	-3.3	-3.4	i
COc1cccc(OCCSc2nc(N)cc(N)n2)c1	1.7	63.6*	i
COc1ccc(-c2cc(=O)c3c(O)cc(O)cc3o2)cc1O	45.5*	.	.
N#CC(C(=O)c1ccco1)c1nc2ccccc2[nH]1 (configuration not stated)	66.9*	.	.
CCc1ccc(OCC(=O)Nc2ccc3oc(-c4ccccc4)nc3c2)cc1	-1.1	?	i
C/C(=C\CC(C)(C)CCC(=O)c1ccoc1)C(=O)O	-4.7	.	i
